Hits are enriched below; roughly 8.1% of the tested compounds scored in any of these assays.
NOMO-1 viab: STK33 inhibitor candidate reducing NOMO-1 cell viability | AID 2330 | inhibition, % (concentration not given with the values) | hit rate 7.5% among 37,000 | NOMO-1 AML viability, CellTiter-Glo luminescence, 72 h; in the data active = inhibition above about 80%; inconclusive = no clear call, values can overlap the other calls
PD-1 reverse act: activators reversing PD-1 mediated T-cell inhibition. primary human CD4 T cells, PD-L1 beads, CellTiter-Glo 96 h. activation, % (concentration not given with the values). 29,000 tested, under 10 active. AID 2316; call rule not given here;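 note: 0% = median vehicle wells and 100% = positive control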
MITF inhib: inhibitors of MITF; TRPM1 promoter luciferase, luminescence, 24 h; inhibition, % (concentration not given with the values); hit rate 0.28% among 37,000; AID 2240; in the data active = inhibition above about 85%; inconclusive = no clear call, values can overlap the other calls; inactive = below about 68%;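 note: human melanocyte line stably carrying TRPM1 promoter luciferase reporter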
Hedgehog inh: blocks Sonic Hedgehog signaling. Shh-LIGHT2 Gli-luciferase reporter, 30 h. inhibition, % (no concentration beside the values). hit rate 2.1% among 22,000;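 active = mean inhibition across valid replicates above about 65%, limit read from the data; inconclusive = mean under the limit, yet half or more replicates past it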;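 note: pathway switched on by Shh-conditioned medium diluted 1 in 25 in low serum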
* = called active by the depositor; ? = inconclusive; . = no result shown.

SMILES	NOMO-1 viab	PD-1 reverse act	MITF inhib	Hedgehog inh
Cc1cccc(N=Cc2c(O)n(-c3ccccc3)c(=O)c3ccccc23)c1	91*	1	-18	-11
CC(O)c1nc2ccccc2n1CCOc1ccc(F)cc1 (stereo unspecified)	11	.	1	.
C[C@H](CO)N1C[C@H](C)[C@@H](CN(C)CC2CCCCC2)Oc2c(NC(=O)c3ccc(-c4nccs4)cc3)cccc2C1=O	104*	-3	51	8
Cc1ccc(S(=O)(=O)N(C)C[C@@H]2Oc3ccc(NC(=O)Nc4ccc(C(F)(F)F)cc4)cc3C(=O)N([C@@H](C)CO)C[C@H]2C)cc1	75	1	-2	-8
C[C@H](CO)N1C[C@H](C)[C@H](CN(C)Cc2ccc(Oc3ccccc3)cc2)Oc2ccc(NC(=O)Cc3cn(C)c4ccccc34)cc2CC1=O	69	-1	11	-5
O=C(Cn1c2ccccc2n2nc(-c3cccs3)nc12)c1ccc(Cl)cc1	115*	-14	7	.
C[C@@H]1CN([C@H](C)CO)C(=O)c2cccc(NC(=O)NC3CCCCC3)c2O[C@@H]1CN(C)Cc1ccc(C(F)(F)F)cc1	29	-1	-5	-22
COc1ccc(-c2coc3cc(O)ccc3c2=O)c(OC)c1	-2	.	-6	80*
C[C@H](CO)N1C[C@H](C)[C@H](CN(C)Cc2ccc(C(F)(F)F)cc2)Oc2ccc(NC(=O)C3CC3)cc2C1=O	-8	1	24	20
C[C@@H]1CN([C@H](C)CO)C(=O)Cc2cc(NC(=O)C3CCCCC3)ccc2O[C@@H]1CN(C)Cc1ccc(C(=O)Nc2ccccc2N)cc1	?	0	-4	.
C[C@@H]1CN([C@H](C)CO)C(=O)c2cc(NC(=O)c3ccncc3)ccc2O[C@H]1CN(C)Cc1ccc(Cl)c(Cl)c1	48	2	-9	.
COc1ccc(S(=O)(=O)Nc2ccc3c(c2)CC(=O)N([C@@H](C)CO)C[C@@H](C)[C@@H](CN(C)Cc2ccc(Oc4ccccc4)cc2)O3)cc1	?	0	9	23
C[C@@H]1CCCCO[C@H](CN(C)S(=O)(=O)c2ccccc2)[C@@H](C)CN([C@H](C)CO)C(=O)c2cc(NC(=O)c3ccccc3)ccc2O1	4	-2	3	4
C[C@@H]1CN([C@@H](C)CO)C(=O)c2cc(NC(=O)C3CC3)ccc2O[C@@H]1CN(C)Cc1ccc(-c2ccccc2)cc1	36	0	-1	.
C[C@@H]1CN([C@@H](C)CO)C(=O)c2cc(NC(=O)Nc3ccc4c(c3)OCO4)ccc2O[C@@H]1CN(C)Cc1ccc(C(F)(F)F)cc1	90*	2	4	.
Cc1ccc(-n2c(SCC(=O)Nc3cc(C(F)(F)F)ccc3Cl)nnc2-c2ccco2)cc1	14	-2	8	.
C[C@H]1CN([C@@H](C)CO)C(=O)Cc2cc(NS(=O)(=O)c3ccc(F)cc3)ccc2O[C@@H]1CN(C)CC1CCCCC1	123*	-1	7	21
COc1ccc(CN(C)C[C@@H]2Oc3c(NC(=O)Nc4ccc(OC)cc4)cccc3C(=O)N([C@H](C)CO)C[C@H]2C)cc1	65	.	21	16
C[C@H]1CN([C@@H](C)CO)C(=O)c2cc(NC(=O)c3ccncc3)ccc2O[C@H]1CN(C)Cc1ccc(Oc2ccccc2)cc1	22	-1	-11	19
O=C1c2cc(O)cc(O)c2C(=O)c2c1cc(O)c(C(CO)CCO)c2O (stereo unspecified)	26	-2	-42	-25
C[C@@H]1CN([C@@H](C)CO)C(=O)c2cc(NC(=O)Nc3ccc(F)cc3)ccc2O[C@@H]1CN(C)Cc1ccc(Oc2ccccc2)cc1	117*	-6	51	40
Cc1ccc2ccc(C(Nc3ccccn3)c3c(F)cccc3Cl)c(O)c2n1 (stereo unspecified)	110*	-12	58	.
C[C@H]1CN([C@@H](C)CO)C(=O)c2cc(NC(=O)Nc3cccc4ccccc34)ccc2O[C@H]1CN(C)Cc1ccc(C(F)(F)F)cc1	1	2	29	.
C[C@@H]1CN([C@@H](C)CO)C(=O)c2cccc(NC(=O)Nc3ccc(C(F)(F)F)cc3)c2O[C@@H]1CN(C)C(=O)Nc1ccccc1	112*	0	2	23
CCC(C)/C=C(C)/C=C/C1=CC2=C(Cl)C(=O)C(C)(OC(C)=O)C(=O)C2=CN1CCCC(=O)O (stereo unspecified)	101*	0	9	1
SMILES	NOMO-1 viab	PD-1 reverse act	MITF inhib	Hedgehog inh
CCc1cccc(C)c1NC(=O)CSc1nc2sc3c(c2c(=O)n1C)CCC(C)C3 (stereo unspecified)	95*	.	7	.
C[C@H]1CN([C@@H](C)CO)C(=O)c2cc(NC(=O)Nc3ccc(C(F)(F)F)cc3)ccc2O[C@H]1CN(C)Cc1ccncc1	102*	2	36	43
O=C(Cn1c2ccccc2n2nc(-c3ccco3)nc12)c1ccccc1	21	-2	20	.
COc1ccc(S(=O)(=O)Nc2ccc3c(c2)CC(=O)N([C@H](C)CO)C[C@@H](C)[C@@H](CN(C)C(=O)Nc2ccccc2)O3)cc1	21	1	-18	-10
COc1ccc(C(=O)CC2(O)C(=O)N(Cc3ccccc3)c3ccc(Br)cc32)cc1[N+](=O)[O-] (stereo unspecified)	111*	-15	37	.
C[C@@H]1CCCCO[C@H](CN(C)Cc2ccc(C(=O)O)cc2)[C@@H](C)CN([C@H](C)CO)C(=O)c2cc(NC(=O)C3CCCCC3)ccc2O1	15	1	-3	-59
C[C@H]1CN([C@@H](C)CO)C(=O)c2cccc(NC(=O)Nc3ccc(F)cc3)c2O[C@H]1CN(C)Cc1ccc(Cl)c(Cl)c1	41	-1	22	-6
COc1ccccc1C(=O)NCCCn1cc(Br)c(C)n1	-6	1	-5	.
COc1ccc(NC(=O)Nc2cccc3c2O[C@@H](CN(C)Cc2ccc(C(=O)Nc4ccccc4N)cc2)[C@H](C)CN([C@H](C)CO)C3=O)cc1	125*	-2	19	.
C[C@H](CO)N1C[C@H](C)[C@H](CN(C)Cc2ccccc2)Oc2c(NC(=O)Nc3ccc(C(F)(F)F)cc3)cccc2C1=O	74	.	-1	22
O=C(CC1(O)C(=O)N(Cc2ccc(Cl)cc2)c2ccc(Cl)cc21)c1ccccn1 (stereo unspecified)	115*	.	24	.
C[C@@H]1CN([C@H](C)CO)C(=O)Cc2cc(NC(=O)Nc3ccc4c(c3)OCO4)ccc2O[C@H]1CN(C)Cc1ccc(-c2ccccc2)cc1	98*	2	0	-29
C[C@@H]1CN([C@H](C)CO)C(=O)c2cc(NS(=O)(=O)c3ccc(F)cc3)ccc2O[C@@H]1CN(C)Cc1ccc(-c2ccccc2)cc1	118*	0	5	.
C[C@@H]1CN([C@@H](C)CO)C(=O)c2cc(NC(=O)Nc3cccc4ccccc34)ccc2O[C@@H]1CN(C)Cc1ccc(C(=O)Nc2ccccc2N)cc1	110*	-2	8	.
C[C@@H]1CN([C@@H](C)CO)C(=O)Cc2cc(NC(=O)Nc3cccc4ccccc34)ccc2O[C@@H]1CN(C)Cc1ccc2c(c1)OCO2	97*	-1	26	0
C[C@@H]1CN([C@H](C)CO)C(=O)c2cccc(NC(=O)CCCCCC(=O)Nc3ccccc3N)c2O[C@@H]1CN(C)CC1CCCCC1	119*	1	-1	.
COc1ccc(S(=O)(=O)Nc2ccc(Br)c3cccnc23)c([N+](=O)[O-])c1	128*	-9	54	.
C[C@@H]1CN([C@@H](C)CO)C(=O)c2cccc(NC(=O)NC3CCCCC3)c2O[C@H]1CN(C)Cc1ccc(C(F)(F)F)cc1	93*	-7	21	-34
C/C(=N\O)C12CC3(C)CC(C)(CC(C)(C3)C1)C2	120*	-2	-17	-20
C[C@H]1CN([C@@H](C)CO)C(=O)c2cccc(NC(=O)Nc3ccc(F)cc3)c2O[C@@H]1CN(C)Cc1ccc(Cl)c(Cl)c1	109*	.	32	-7
